Only some compounds are listed: those with a hit (about 3.4% of all), similar ones and a draw of the others.
MITF TRPM1 HTS – increases MITF-driven TRPM1 promoter luciferase signal; SK-MEL-5 TRPM1-promoter luciferase, 24 h; % of positive control, neutral wells = 0; activation, % at 12.5 µM; actives 0.75% (n = 300,000);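 active = mean activation of at least 80% with every replicate also reaching 80%; inconclusive = mean reaches 80% but some replicate falls short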;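 also: 0% = neutral control wells and 100% = parthenolide positive control wells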
esBAF inh – SWI/SNF esBAF complex inhibition | AID 602393 | actives 2% (n = 350,000) | mouse ES cells, Bmi1-luciferase knock-in reporter, 24 h; 100% = twice the neutral-well signal | reporter increase, % at 12.5 µM; in the data active = activation above about 40%; inconclusive = no clear call, values can overlap the other calls;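 also: 0% = median of the plate's neutral control wells and 100% = double that signal; a rise in the Bmi1 reporter signal indicates esBAF inhibition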
Wnt bcat act – activators of Wnt/beta-catenin signaling; activation, % at 9.35 µM; AID 743398; actives 1.2% (n = 300,000); Wnt/beta-catenin reporter cell assay, activator, plate reader; in the data active = activation above about 30%, passing the limit was not always enough; inconclusive = no clear call, values can overlap the other calls;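 also: 0% = neutral control wells and 100% = positive control wells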
HIV Env fusion – inhibitors of HIV Env-mediated cell fusion; HeLa-JRFL Env/CEM21 cell fusion, luciferase; inhibition, % at 12.3 µM; actives 1.1% (n = 360,000); AID 651610;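 active = mean replicate inhibition score of at least 50 and every replicate individually at or above 50; inconclusive = only one of the two criteria met; inactive = mean below 50 and not all replicates reaching 50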;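 also: 0% = plate neutral controls and 100% = maraviroc near 300 nM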
miR-122 sensor – blocks miR-122 activity in Huh7 sensor cells; Huh7 miR-122 Renilla luciferase sensor, 48 h; neutral wells = 0, positive control = 100; AID 602342; actives 0.3% (n = 340,000); activation (reporter increase), % at 12.5 µM;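 active = mean replicate activation score at least 90 and every replicate individually at or above 90; inconclusive = only one of the two criteria met; inactive = neither criterion met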;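 also: higher luciferase means less miR-122 activity so hits act as miR-122 inhibitors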
The depositor's hits bear a star; i = inactive; u = inconclusive; x = not tested or not shown; [ ] = remark or other dose.

SMILES | MITF TRPM1 HTS | esBAF inh | Wnt bcat act | HIV Env fusion | miR-122 sensor
Cn1ccnc1SCC(=O)c1c[nH]c2ccccc12 | 14 | 32 | 55* | -29 | 15
O=C(N/N=C\c1ccc(Cl)s1)c1cccs1 | 7 | 72* | x | x | 5
C[C@@H]1CCCCO[C@@H](CN(C)Cc2ccncc2)[C@H](C)CN([C@@H](C)CO)C(=O)c2cc(NC(=O)Nc3ccc4c(c3)OCO4)ccc2O1 | x | 62* | x | 12[16.7 µM] | 13[16.7 µM]
Cc1csc(NC(=O)c2cc3ccccc3o2)n1 | 7 | -28 | u | -123 | 8
COc1ccc(NC(=O)Nc2ccc3c(c2)[C@H]2C[C@H](CC(=O)N4CCc5ccccc5C4)O[C@H](CO)[C@H]2O3)cc1 | x | 18 | x | 0[16.7 µM] | -5[16.7 µM]
CO[C@H]1CN(C)C(=O)c2cc(NC(=O)c3ccno3)ccc2OC[C@@H](C)NC[C@H]1C | x | -4 | x | -3[16.7 µM] | -12[16.7 µM]
Cc1ccc2c(c1)c1nc3ccccc3nc1n2CCN1CCOCC1 | x | 60* | x | -34 | -2
COc1ccc(CCN2CC(C(=O)NCCc3ccccc3C(F)(F)F)CCC2=O)cc1 (centres undefined) | 46 | 49* | 9 | -25 | -10
O=C(c1ccc2ccccc2c1)N1CCc2ccccc21 | 47 | 64* | -1 | -36 | 6
O=C(Nc1cccc(Cl)c1)Nc1ccc2c(c1)OCO2 | 43 | 58* | 32* | -79 | 12
O=C(Nc1nc2ccccc2[nH]1)c1cccc(Br)c1 | 15 | 51* | 24 | -121 | 2
Cc1ccc(NC(=O)Cn2c(=O)cnc3ccccc32)cc1S(=O)(=O)N1CCCCC1 | 5 | 1 | -6 | 8 | 9
O=C(C[C@@H]1C[C@H]2c3cc(NC(=O)C4CCOCC4)ccc3O[C@H]2[C@H](CO)O1)NCc1ccccc1F | x | -1 | x | 87*[16.7 µM] | -3[16.7 µM]
O=C(C[C@H]1CC[C@H]2[C@@H](COC[C@@H](O)CN2Cc2ccccc2)O1)NCc1ccccc1Cl | x | 12 | x | x | -4[16.7 µM]
O=C(c1ccc2oc(CCc3ccccc3)nc2c1)N1CCC(O)CC1 | 92* | -10 | 26 | -39 | 2
COc1cc(C)c(C(C)C)cc1S(=O)(=O)NC1CC(C)(C)NC(C)(C)C1 | 4 | 0 | 0 | 31 | 128*
CC1CCCC(C)N1C(=O)CSc1nc2ccccc2s1 (centres undefined) | x | 75* | x | 19 | 13
CCOc1cc(/C=C2\CN(CC)C/C(=C\c3ccc(O)c(OCC)c3)C2=O)ccc1O | -92 | 23 | 9 | 67* | -36
COc1ccc(-c2nnc(N(C)C(=O)c3cccnc3)s2)cc1 | 36 | 36 | 41* | -36 | -7
CCOC(=O)N1CCN(S(=O)(=O)c2ccc(C)c(C)c2C)CC1 | -4 | -5 | 1 | x | 4
Oc1cccc(/C=C/c2ccc3cccc(O)c3n2)c1 | 12 | 5 | 40* | -113 | x
CCOC(=O)C1(Cc2cccc(OC)c2)CCCN(C(=O)CNC(C)=O)C1 (centres undefined) | 64 | 65* | 10 | -32 | 4
CCOC(=O)c1ccc2nc(NC(C)=O)sc2c1 | 42 | 47* | 46* | -78 | -7
Cc1noc(C)c1S(=O)(=O)N(C)C[C@@H]1OCCCC[C@@H](C)Oc2ccc(NC(=O)Cc3ccccc3)cc2C(=O)N([C@@H](C)CO)C[C@H]1C | x | 7 | x | -39[16.7 µM] | 0[16.7 µM]
COc1ccc(-c2ccc3c(c2)[C@H]2[C@H](CCN2C(=O)c2cnccn2)[C@H](CO)N3)cc1 | x | 0 | x | x | 2[16.7 µM]
SMILES | MITF TRPM1 HTS | esBAF inh | Wnt bcat act | HIV Env fusion | miR-122 sensor
CN1CCN(C(=O)C[C@H]2CC[C@H]3[C@@H](COC[C@@H](O)CN3S(=O)(=O)c3cccc(Cl)c3)O2)CC1 | x | -3 | x | x | 2[16.7 µM]
Nc1nc(-c2ccccc2)nn1C(=O)c1ccco1 | -4 | x | 0 | 2 | x
COc1ccc(/C=C2\NC(=S)N(CC3CCCO3)C2=O)c(OC)c1 (centres undefined) | 52 | 48* | 18 | -25 | -6
C[C@H](CO)N1C[C@H](C)[C@H](CN(C)C(=O)CN(C)C)Oc2cc(C#CC(C)(C)O)ccc2S1(=O)=O | x | -6 | x | -13[16.7 µM] | -13[16.7 µM]
Cc1cccc(NC(=O)CSCC(=O)Nc2cc(Cl)ccc2N2CCOCC2)c1 | 0 | 3 | -1 | 72* | 8
COc1cccc(Nc2nn3c(=O)c4ccccc4nc3s2)c1 | 114* | 69* | x | x | 2
COCCNC(=O)C[C@@H]1CC[C@H]2[C@H](COc3ccc(NC(=O)c4cc(C)on4)cc3C(=O)N2C)O1 | x | -2 | x | x | 18[16.7 µM]
Cc1c(C(=O)/C=C/c2ccccc2F)c2cc(O)ccc2n1C | x | 57* | -4 | -65 | -5
C/C=C/c1ccc([C@H]2[C@H](CO)N(C(=O)c3cnccn3)C23CN(C(=O)C2CC2)C3)cc1 | x | x | x | -1[16.7 µM] | x
Cc1ccc(S(=O)(=O)CCC(=O)NCCN2C(=O)S/C(=C\c3ccccc3)C2=O)cc1 | 0 | 45* | -1 | 4 | -7
CC1CCN(S(=O)(=O)c2ccc(C(=O)OCc3ccc4c(c3)OCO4)cc2)CC1 | -4 | -1 | x | -8 | x
Cc1ccc2nc(N3C(=O)C(O)=C(C(=O)c4cc5ccccc5o4)C3c3cccs3)sc2c1 (centres undefined) | 6 | 45* | x | x | -2
Cc1ccc(-c2cn(-c3ccccc3)c(SCC(=O)NC3CCS(=O)(=O)C3)n2)cc1C (centres undefined) | 99* | x | 0 | -49 | 2
COc1ccc(/C=C\c2nc(=O)c3ccccc3o2)cc1 | 2 | -1 | 5 | -44 | 0
Cc1nn(-c2ccccc2)cc1C(=S)Nc1ccccc1 | 27 | 49* | -3 | -6 | 6
O=C(NC12CC3CC(CC(C3)C1)C2)c1ccc(-c2ccccc2Cl)o1 | 21 | 45* | 4 | x | 1
COc1ccccc1OCCNC(=O)c1ccc2c(c1)CCC2 | u | 49* | 14 | -25 | -2
N#C/C(=C\c1ccc(Cl)cc1)c1nc(-c2ccco2)cs1 | 24 | x | 1 | 2 | x
O=C(C[C@H]1C/C=C/CC[C@H](Cc2ccc(F)cc2)C(=O)O[C@H](c2ccccc2)CNC1=O)NCCO | 7 | 5 | -3 | u | x
COCCCNC(=O)COc1ccc(Cl)c(C)c1 | x | 10 | 7 | -26 | -8
COCC(=O)N(C)C[C@@H]1Oc2ncc(C#Cc3ccccc3)cc2C(=O)N([C@@H](C)CO)C[C@@H]1C | x | 1 | x | 9[16.7 µM] | 18[16.7 µM]
C=CCNc1nc(-c2ccc([N+](=O)[O-])cc2)cs1 | 80 | x | 18 | -82 | x
CCN1[C@@H]2c3ccc(C4=CCCC4)c(=O)n3C[C@H]1[C@H](CO)[C@H]2C(=O)NCc1ccccn1 | x | 4 | x | x | -2[16.7 µM]
CC(C)C(=O)N1CCC1(C)C(=O)NCc1cc(Cl)ccc1F (centres undefined) | x | -2 | -1 | -4 | -4
O=C(C[C@@H]1CC[C@@H](NC(=O)Cc2ccccn2)[C@H](CO)O1)NCCCN1CCOCC1 | x | 1 | x | 0[16.7 µM] | x
Cc1cccc(NC(=O)Nc2ccc3c(c2)C(=O)N(C)[C@@H]2CC[C@H](CC(=O)NCc4ccccc4Cl)O[C@@H]2CO3)c1 | x | 3 | x | 32[16.7 µM] | 8[16.7 µM]
CN(C)CCCNC(=O)C[C@H]1CC[C@H]2[C@@H](COc3ccc(NC(=O)c4ccccc4F)cc3C(=O)N2C)O1 | x | 2 | x | x | -38[16.7 µM]
COc1ccc2cc(C(=O)OC(C)C)sc(=O)c2c1OC | 39 | 53* | x | x | -2

Source: PubChem (Broad Institute)
